Data: PubChem BioAssay (NCI)
The panel holds about 83,000 compounds, 20% with a hit somewhere; the sample as a whole holds those more often.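 Interpretation: 100, growth as untreated; towards 0, rising growth inhibition; 0, no net growth; 0 to -100, cell death. Compounds scoring below 10 were considered active.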 A number with no mark means an inactive call. Activity calls are given as the source filed them.

What was measured:
Assay in all cases: NCI-60 one-dose screen, 48 h (100 = growth as untreated, 0 = no growth, -100 = all killed)
NCI-H23 lung = conditions: 10 µM unless noted
NCI-H322M lung = conditions: 10 µM unless noted
HOP-62 NSCLC = conditions: 10 µM unless noted
NCI-H460 lung = conditions: 10 µM unless noted
A549/ATCC NSCLC = conditions: 10 µM unless noted
786-0 renal = conditions: 10 µM unless noted
COLO 205 colon = conditions: 10 µM unless noted
HOP-92 NSCLC = conditions: 10 µM unless noted
NCI-H522 lung = conditions: 10 µM

SMILES | growth (NCI-H23 lung) | growth (NCI-H322M lung) | growth (HOP-62 NSCLC) | growth (NCI-H460 lung) | growth (A549/ATCC NSCLC) | growth (786-0 renal) | growth (COLO 205 colon) | growth (HOP-92 NSCLC) | growth (NCI-H522 lung)
COc1ccc(Cn2c(Br)c3c(c2-c2cc(OC)c(OC)c(OC)c2)CCc2sc(N)nc2-3)cc1 | 38.1% | 46% | 41.4% | 7.43% (active) | 19% | 40.2% | -10.6% (active) |  | 
N#Cc1ccc(C(F)(F)F)nc1N1CCC(C(=O)Nc2ccc(Cl)cc2)CC1 | 72% | 71.1% | 69% | 34.1% | 53.2% | 70.4% | 85.9% |  | 
Cc1ccccc1-c1cc(-c2ccc(Br)s2)[nH]c(=O)c1C#N | 96.8% | 97.9% |  | 106% | 107% | 97.6% |  | 77.9% | 93.4%
COc1cc(C2CC(=O)Nc3c2ccc2ccccc32)cc(Br)c1OC (stereo not drawn) | 28.5% | 33.1% | 24.9% | 3.08% (active) | 18.6% | 30.6% | -57.5% (active) |  | -42.7% (active)
COc1ccc(OC)c(/C=C2\Oc3cc(O)ccc3C2=O)c1 | 96.1% | 92.6% |  | 91.6% | 98.8% | 89.5% |  | 98.2% | 77.6%
Cc1nc(-c2ccccc2)cc2c(O)c(C(=O)N/N=C/Cc3ccccc3)[nH]c(=O)c12 | 100% | 107% | 104% | 102% | 105% | 103% | 111% |  | 91.1%
Nc1nc2c(s1)CCc1c-2c(Br)n(Cc2ccccc2)c1Br | 91.8% | 99.8% | 64.9% | 98.2% | 93.7% | 102% | 85.6% |  | -74.9% (active)
O=C1c2[nH]cc(CN[C@@H]3CCCN3)c2C(=O)c2c1c(O)c1ccccc1c2O | -53.7% (active) | -95% (active) | -100% (active) | -92.6% (active) | -93.1% (active) | -83.1% (active) | -79.8% (active) |  | -85.1% (active)
Oc1cccc(Nc2nc(-c3ccccn3)cs2)c1 | 107% | 94.6% | 98% |  | 94.8% | 102% | 103% | 89% | 
COC(=O)c1c2c(c(C)[n+]([O-])c1C)C(=O)C=C(NCc1cccc(Cl)c1)C2=O | -63% (active) | -18.3% (active) |  | -3.61% (active) | -49.5% (active) | 6.87% (active) |  | -32.2% (active) | -63.5% (active)
CCOC(=O)c1cnn(CC(O)c2ccc(F)cc2)c1NC(=O)Nc1ccccc1F (stereo not drawn) | 98.4% | 103% |  | 105% | 103% | 90.3% |  | 102% | 92.2%
COC(=O)c1c2c(c(C)[n+]([O-])c1C)C(=O)C=C(NCc1ccc(F)c(Cl)c1)C2=O | -65.9% (active) | -38.9% (active) | -51.9% (active) |  | -47.4% (active) | 3.92% (active) |  | -42.6% (active) | -39.4% (active)
CCCCOC(=O)C1OC(Oc2ccc3c(C)cc(=O)oc3c2)[C@@H](OC(C)=O)C(OC(C)=O)C1OC(C)=O (stereo partly drawn) | 99.9% | 104% | 98.7% |  | 96.3% | 98.5% |  | 98.3% | 88.8%
COC(=O)c1c2c(c(C)[n+]([O-])c1C)C(=O)C(NCc1ccc(O)cc1)=CC2=O | -57.4% (active) | 0.623% (active) | -7.28% (active) |  | 4.46% (active) | 7.96% (active) |  | 34% | -33.2% (active)
O=C1C=CC(=O)N1CCCCCCCCCCN1C(=O)C=CC1=O | 85.2% | 109% | 88.7% | 96.1% | 97.4% | 88.7% | 65.7% |  | 
COc1cc(-c2nc(SC(C)C)nc(Nc3cccc(C)c3)c2C#N)cc(OC)c1OC | 103% | 107% | 103% |  | 91% | 109% | 109% | 106% | 
COc1ccc(Nc2[nH]n(C3=Nc4ccccc4Sc4ccccc43)c(=O)c2C#N)cc1 | 28.3% | 89.1% | 75.9% |  | 55.2% | 64.7% | 15.1% |  | 
COc1ccc(Nc2nc(NCCNc3ccnc4cc(Cl)ccc34)nc(N3CCOCC3)n2)cc1 | 82.3% | 74.5% | 92.2% | 37.2% | 70.9% | 57.2% | -37.2% (active) |  | 

SMILES | growth (NCI-H23 lung) | growth (NCI-H322M lung) | growth (HOP-62 NSCLC) | growth (NCI-H460 lung) | growth (A549/ATCC NSCLC) | growth (786-0 renal) | growth (COLO 205 colon) | growth (HOP-92 NSCLC) | growth (NCI-H522 lung)
CN(C)C(=S)SCN1C(=O)c2ccc([N+](=O)[O-])cc2S1(=O)=O | 99.7% | 99% | 105% |  | 97.7% | 103% | 75.9% |  | 103%
CC1=CN2C(=NC3=C(CCCC/C3=C\c3ccccc3)C2c2ccccc2)S1 (stereo not drawn) | 101% | 101% | 103% | 107% | 108% | 105% | 122% |  | 
CCN(CC)CCCNc1ccc(C)c2sc3ccccc3c(=O)c12 | 53.8% | 57.2% | 40.9% |  | 19.1% | 32.5% | -70.2% (active) | 25.3% | 54.4%
COc1cc(-c2nc(Nc3nc4ccccc4[nH]3)nc(N)c2C#N)cc(OC)c1OC | 87.9% | 83.2% | 65.1% |  | 69.6% | 67.1% | 32.3% | 50.5% | 20.1%
Clc1ccc(Nc2nc(Nc3ccccc3)nc(Nc3ccc(-c4cc(-c5ccc(Cl)cc5)on4)cc3)n2)cc1 | 72.2% | 77.6% | 75.6% | 7.19% (active) | 38.9% | 53.9% | 69.8% |  | 26.2%
CCN(c1ccc(C(=O)N2CCN(c3ccccc3)CC2)cc1)S(C)(=O)=O | 103% | 102% | 104% |  | 105% | 101% | 113% |  | 
Nc1ccccc1-c1n[nH]c(=O)[nH]c1=O | 96.6% | 114% | 112% | 107% | 105% | 109% | 137% |  | 
CC1SC(c2ccc(Cl)cc2)N(CCc2cccs2)C1=O (stereo not drawn) | -0.245% (active) | 21.7% | 15.2% |  | 1.08% (active) | -49.4% (active) | -60.5% (active) |  | -48.9% (active)
CN1CCc2c(c3ccccc3c3ccccc23)C1 | 74.2% | 51.4% | 45.8% |  |  | 49.8% | 22.2% |  | 48.7%
COc1ccc(OC2=C(C#N)C(=N)N3c4ccccc4Sc4ccccc4C3N2)cc1 (stereo not drawn) | 87.9% | 97.5% | 79.9% |  | 104% | 105% | 103% |  | 97.8%
Cc1ccc(S(=O)(=O)N2C/C(=C\c3cc(F)cc(F)c3)C(=O)/C(=C/c3cc(F)cc(F)c3)C2)cc1 | -21.6% (active) | 27% | -60% (active) | 5.73% (active) | 27.6% | -85.6% (active) | 1.42% (active) |  | 
CN1CCN(c2nc(-c3ccncc3)nc3sc4c(c23)CCCCCC4)CC1 | 73% | 86.6% | 71% | 84.3% | 69% |  | 52.8% |  | 
COc1cccc(C2CC(=O)Nc3cc4c(cc32)CCC4)c1OC (stereo not drawn) | 59% | 68% | 60.5% |  | 47.8% | 79.6% | 50% |  | 60.9%
CS(=O)(=O)Nc1cccc(C(=O)NCc2ccc(N3CCOCC3)cc2)c1 | 104% | 112% | 107% |  | 119% | 101% | 112% |  | 
O=c1nc(NO)[nH]c(=O)n1Cc1ccc(F)cc1 | 106% | 98.8% | 107% | 102% | 104% | 101% | 118% |  | 
O=C(CCc1nnc2sc(/C=C\c3ccccc3)nn12)c1nc2ccccc2[nH]1 | 73.4% |  | 75.8% | 96.7% | 97.5% | 89.7% | 90.7% | 52.9% | 95.1%
CN1CCN(C)c2cncc(Br)c2C1=O | 101% |  |  | 105% | 104% |  | 108% | 91.8% | 93.5%
COC(=O)[C@@]12CC[C@@H](C)[C@]3(C[C@@H](c4ccoc4)OC3=O)[C@H]1CC[C@@H]1O[C@@]12C | 96.1% | 104% |  | 103% | 103% | 99.3% |  | 92.4% | 
